The source of these data is PubChem BioAssay (NCATS).

A short description of test [1]: Confirmation and Secondary Assay for Modulators of Hemoglobin Beta Chain Splicing at IVS2 654 locus (AID 910).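 Note: per-well total GFP intensity by laser scanning cytometry after 2-day treatment; % of control where 0% means no effect.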 A digest of the protocol: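 HeLa cells stably carrying EGFP interrupted by mutant beta-globin IVS2-654 intron (CMV-driven) were treated with compound for 2 days at 37C; corrected splicing was scored as total peak GFP intensity per well (488 nm excitation, 500-520 nm emission).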

A short description of test [2]: Confirmation and Secondary Assay for Modulators of Hemoglobin Beta Chain Splicing at IVS2 705 locus (AID 930).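 Note: HeLa cells stably expressing the EGFP-705 splicing reporter; GFP fluorescence per well restored by corrected splicing of the IVS2-705 intron in EGFP; % of control where 0% means no effect.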 A digest of the protocol: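 Secondary splice-site specificity test uses HeLa expressing CMV-driven EGFP interrupted by IVS2-705; cells were treated 2 days at 37C with 500 nM antisense PNA as positive control.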
Test [3] is described as follows: qHTS Assay for Lipid Storage Modulators (AID 1519; calls by dose curve). Conditions: Drosophila S3 cells, BODIPY lipid droplet/cell ratio, laser cytometry, cells loaded with oleic acid; for activity change, negative = inhibition: at 57.5 µM (top of the series). The procedure, abridged: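 Cells seeded at 5,000 per well were treated with compounds over a concentration series and loaded with oleic acid (400 uM, as added). Lipid droplet fluorescence (488 nm excitation, 500-530 nm channel) was read by laser-scanning cytometry and normalized to 20 uM Triacsin C.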
(In general: Quantitative high-throughput screening tests each substance at several concentrations.)

Test [4] deals with Ubiquitin carboxyl-terminal hydrolase 1 (Homo sapiens) (UniProt O94782). In words: Inhibitors of USP1/UAF1: Pilot qHTS (AID 504865). Note: nearly all actives have a fitted effect of over 35% in size. Note: potency is the fitted concentration of half-maximal effect. A digest of the protocol:
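1nM USP1/UAF1 + cpd, 15 min RT; start w/ Ub-Rho 150nM final; kinetic FL 480/540 nm, 6 reads q60 s. Buffer 50mM HEPES pH 7.8, 0.5mM EDTA, 1mM TCEP, 0.01% Tween-20, 0.1 mg/ml BSA.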

Test [5] is described as follows: Primary qHTS for small molecule stabilizers of the endoplasmic reticulum resident proteome: Secreted ER Calcium Modulated Protein (SERCaMP) assay (AID 1508630). Note: % is set by controls: 0 for no effect and ±100 for the full control effect. The procedure, abridged: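 The SH-SY5Y reporter protocol was run at 3 concentrations up to 38.3 uM (primary) or 11 concentrations (follow-up): 16 h compound, 100 nM thapsigargin for 4 h, then extracellular luciferase luminescence.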

A short description of test [6]: NCATS anti-infectives library activity on HEK293 viability as a counter-qHTS vs the C. elegans viability qHTS (AID 1745854).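 Note: HEK293 cells exposed to compounds for 24 hr before the viability read; % is set by controls: 0 for no effect and ±100 for the full control effect.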 A digest of the protocol: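 Counter-screen for cytotoxicity: HEK293, 24 hr, 37C, compounds up to 41.7 uM final (a dilution series, 1:5). Readout CellTiter-Glo luminescence, 10 min RT. Digitonin control, 83.3 uM final.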
For test [7], the target named is Cytochrome P450 3A4 (Homo sapiens) (UniProt P08684). Put plainly: qHTS Assay for Activators of Cytochrome P450 3A4 (AID 885). Note: nearly all actives have a fitted effect of over 65% in size. The procedure, abridged:
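Activators are scored by enhanced luminescence from CYP3A4 conversion of luciferin-PPXE (25uM, equal to KM) to luciferin, after 60 min at RT with an NADPH-regenerating system.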

In test [8] the target is Rap guanine nucleotide exchange factor 3 (Homo sapiens) (UniProt O95398). In words: Confirmatory qHTS for antagonist of cAMP-regulated guanine nucleotide exchange factor 3 (EPAC1) (AID 1645880).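 Note: plate controls were DMSO only for no effect and full effect of the ATA control for full effect; nearly all actives have a fitted effect of over 55% in size.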 A digest of the protocol: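 Released BODIPY-GDP fluoresces less than Rap1-bound BODIPY-GDP; the signal is followed at 480/540 nm at 5-min intervals over 30 min, after 5 min at room temperature. Reactions contain 100 nM EPAC1, 250 nM RAP1B-BODIPY-GDP and 50 uM GDP; results are normalized to ATA and DMSO.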
Sequence of Rap guanine nucleotide exchange factor 3 (Homo sapiens) (O95398 whole entry, looked up): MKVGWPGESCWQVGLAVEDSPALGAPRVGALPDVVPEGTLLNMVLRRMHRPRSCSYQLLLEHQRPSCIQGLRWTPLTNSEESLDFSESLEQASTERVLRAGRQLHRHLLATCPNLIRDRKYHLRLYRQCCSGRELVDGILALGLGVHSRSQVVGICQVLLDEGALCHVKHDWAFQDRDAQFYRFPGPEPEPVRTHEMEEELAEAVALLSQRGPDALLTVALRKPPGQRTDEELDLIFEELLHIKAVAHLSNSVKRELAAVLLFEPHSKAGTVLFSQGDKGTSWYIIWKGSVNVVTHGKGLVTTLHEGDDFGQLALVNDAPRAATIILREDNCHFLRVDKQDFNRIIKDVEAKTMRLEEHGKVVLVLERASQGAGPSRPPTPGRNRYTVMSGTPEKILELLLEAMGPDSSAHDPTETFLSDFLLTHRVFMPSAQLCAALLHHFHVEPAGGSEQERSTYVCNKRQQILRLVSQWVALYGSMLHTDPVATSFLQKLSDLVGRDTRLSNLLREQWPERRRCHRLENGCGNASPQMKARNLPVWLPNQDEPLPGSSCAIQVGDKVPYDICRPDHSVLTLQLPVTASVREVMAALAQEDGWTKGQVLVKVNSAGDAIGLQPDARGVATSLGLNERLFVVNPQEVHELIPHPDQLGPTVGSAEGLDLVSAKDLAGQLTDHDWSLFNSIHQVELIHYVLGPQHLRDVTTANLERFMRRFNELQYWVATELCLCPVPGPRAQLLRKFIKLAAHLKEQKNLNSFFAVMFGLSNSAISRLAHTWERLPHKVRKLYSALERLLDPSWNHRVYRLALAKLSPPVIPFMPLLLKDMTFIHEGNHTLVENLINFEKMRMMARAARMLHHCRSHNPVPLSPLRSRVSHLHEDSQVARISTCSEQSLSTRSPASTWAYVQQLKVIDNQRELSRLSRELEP

For test [9] the target is unchanged. In words: Confirmatory qHTS for agonist of cAMP-regulated guanine nucleotide exchange factor 3 (EPAC1) (AID 1645881).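 Note: EPAC1 catalysed release of BODIPY-GDP from Rap1B seen as fluorescence loss; 100% = effect of cAMP agonist control; nearly all actives have a fitted effect of over 75% in size.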
Test [10] addresses Rap guanine nucleotide exchange factor 4 (Homo sapiens) (UniProt Q8WZA2). In words: Confirmatory qHTS for agonist of cAMP-regulated guanine nucleotide exchange factor 4 (EPAC2) (AID 1645884).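 Note: nucleotide exchange releases bodipy-GDP from Rap1 and this lowers its fluorescence; % is set by controls: 0 for no effect and ±100 for the full control effect; nearly all actives have a fitted effect of over 65% in size.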
Test [11] shares this target. In words: Confirmatory qHTS for antagonist of cAMP-regulated guanine nucleotide exchange factor 4 (EPAC2) (AID 1645885). Note: nearly all actives have a fitted effect of over 25% in size. Note: potency is the fitted concentration of half-maximal effect.
Test [12] deals with Lysosomal acid glucosylceramidase (Homo sapiens) (UniProt P04062). Put plainly: Glucocerebrosidase-p2 (AID 348; in the data active = potency below about 10 µM; note: potency is the fitted concentration of half-maximal effect). Conditions: purified GBA, blue fluorogenic substrate, 40 min. A digest of the protocol:
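Normal human glucocerebrosidase (0.2 nM) with blue fluorogenic substrate (80 uM final) in citrate/phosphate pH 5.9 with 10mM sodium taurocholate, 0.01% tween-20; 40 min RT, NaOH/glycine stop; fluorescence Ex 365/Em 440; AC50 from a titration from 0.6 nM upwards.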

Test [13] concerns the target Cytochrome P450 1A2 (Homo sapiens) (UniProt P05177). Put plainly: p450-cyp1a2 (AID 410; calls by dose curve; note: potency is the fitted concentration of half-maximal effect). The procedure, abridged: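 O-Demethylation of luciferin 6' methyl ether by human CYP1A2 is monitored as luciferase luminescence. Substrate sits at Km (100uM); enzyme is 20nM. Values are scaled to 57 uM furafylline as maximal inhibition.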
Test [14] concerns the target Glucocorticoid receptor (Homo sapiens) (UniProt P04150). In words: GR-GFP Redistribution (AID 450;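 active = compounds whose dose series gives a full or clear partial fitted curve of increased nuclear translocation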; note: potency is the fitted concentration of half-maximal effect). Conditions: U2OS GR-GFP nuclear translocation, laser cytometry, 2 h.
Test [15] shares this target. In words: GR-EFC Redistribution (AID 451; calls by dose curve; note: potency is the fitted concentration of half-maximal effect). The note with it: CHO-K1 GR-EFC translocation, beta-gal luminescence, 2 h. The procedure, abridged: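 CHO-K1 cells stably expressing nuclear-localized β-gal enzyme acceptor and GR fused C-terminally to the enzyme donor fragment; ligand-driven nuclear translocation restores β-gal by complementation. Compounds titrated up to 46 uM final, 2 h at 37 °C; luminescence read.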

Test [16] addresses 3',5'-cyclic-AMP phosphodiesterase 4B (Homo sapiens) (UniProt Q07343). In words: qHTS Assay for Inhibitors of PDE-IV (AID 607; active = well fitted activation curve with a large enough effect in the main read-out, with a control signal flat, not every such curve was filed as active; note: % of control where 0% means no effect). A digest of the protocol:
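The readout is membrane depolarisation from a cAMP-sensing CNG channel, detected with a potential dye at ex 535/em 590. Cells were HEK293-derived (endogenous PDE-IV) at 1000 cells/well, titrated up to 22.9 uM final.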

In test [17] the target is Dual specificity protein kinase CLK4 (Homo sapiens) (UniProt Q9HAZ1). Put plainly: qHTS Assay for Inhibitors of CDC-like Kinase 4 (Kinase-Glo Assay) (AID 1770). Note: % is set by controls: 0 for no effect and ±100 for the full control effect; nearly all actives have a fitted effect of over 65% in size. The procedure, abridged: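 Readout: Kinase-Glo luminescence from ATP left after a 4.5 h room-temperature reaction of 25 nM Clk4 with 100 uM RS peptide and 1 uM ATP (final). Buffer: 25 mM Tris pH 7.5, 10 mM MgCl2.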
Sequence of Dual specificity protein kinase CLK4 (Homo sapiens) (Q9HAZ1 whole entry, looked up): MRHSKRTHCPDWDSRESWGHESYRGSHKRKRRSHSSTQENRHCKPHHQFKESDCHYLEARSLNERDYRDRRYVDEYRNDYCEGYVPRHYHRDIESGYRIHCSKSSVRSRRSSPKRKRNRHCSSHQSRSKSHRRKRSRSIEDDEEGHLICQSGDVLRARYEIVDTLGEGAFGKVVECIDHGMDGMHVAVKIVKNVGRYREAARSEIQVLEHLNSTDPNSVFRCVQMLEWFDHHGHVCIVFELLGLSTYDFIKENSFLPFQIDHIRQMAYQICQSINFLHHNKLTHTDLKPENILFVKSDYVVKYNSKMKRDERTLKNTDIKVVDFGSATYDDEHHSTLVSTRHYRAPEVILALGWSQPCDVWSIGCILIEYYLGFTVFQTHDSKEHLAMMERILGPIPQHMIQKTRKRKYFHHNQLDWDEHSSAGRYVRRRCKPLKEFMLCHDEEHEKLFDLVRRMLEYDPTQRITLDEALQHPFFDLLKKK

Test [18] has the same target. Put plainly: qHTS Assay for Inhibitors of CDC-like Kinase 4 (ADP-Glo Assay) (AID 1771). Note: % is set by controls: 0 for no effect and ±100 for the full control effect; nearly all actives have a fitted effect of over 70% in size. The procedure, abridged: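 Compounds are pin-transferred onto substrate mix (100 uM RS peptide, 1 uM ATP), then 25 nM Clk4 is added. After 1 hr at room temperature, ADP-Glo reagent runs 45 min, detection reagent 30 min, then luminescence is read.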
The nature of test [19]: AP1 Signaling Pathway (AID 357; active = well fitted curve in either direction with a large enough effect, not every such curve was filed as active; note: % is set by controls: 0 for no effect and ±100 for the full control effect). The note with it: ME-180 AP-1-bla reporter, EGF-induced, beta-lactamase ratio, 5 h; at 7.69 µM (top of the series) unless noted. A digest of the protocol: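 ME-180 cells with beta-lactamase reporter under AP-1 response element, stimulated with EC50 EGF; compounds tested in titration series, 5 h at 37 °C. CCF4 substrate added 2.5 h at room temperature; 460/530 nm emission ratio gave %activity and AC50.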

The nature of test [20]: Stat Signaling Pathway (AID 446; active = well fitted curve in either direction with a large enough effect, not every such curve was filed as active;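 note: ME-180 cervical cancer cells given 40 pM IL-6 alongside compound; SIE-controlled beta-lactamase reporter measured as 460/530 nm FRET emission ratio; % is set by controls: 0 for no effect and ±100 for the full control effect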). Conditions: ME-180 SIE beta-lactamase reporter, IL-6 stimulated, 5 h; at 7.69 µM (top of the series) unless noted. The procedure, abridged:
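Emission at 460 and 530 nm (excitation 405 nm) reports SIE-controlled beta-lactamase in ME-180 cells. Cells received compound with 40 pM IL-6 for 5 hrs at 37 C; data scaled between 300 pM IL-6 and 125 nM JAK-inhibitor controls.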

Test [21] concerns the target Mitogen-activated protein kinase 10 (Mus musculus) (UniProt Q61831). Put plainly: JNK3 AlphaScreen Assay (AID 530; active = well fitted curve in either direction with a large enough effect, not every such curve was filed as active). The procedure, abridged: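 Phosphorylation of biotinylated GST-cJun(1-79) at Ser73 is measured by AlphaScreen proximity luminescence. Enzyme is JNK3 in HepG2 lysates activated with interleukin-1beta and tumor necrosis factor alpha; ATP is 10 uM final.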

Test [22] concerns the target Cytochrome P450 2C19 (Homo sapiens) (UniProt P33261). In words: qHTS Assay for Inhibitors and Substrates of Cytochrome P450 2C19 (AID 899). Note: potency is the fitted concentration of half-maximal effect; nearly all actives have a fitted effect of over 60% in size. A digest of the protocol:
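In 50mM KPO4, the reaction held 5nM enzyme and KM-level (10uM) Luciferin-H EGE; it ran 60 min at 37C after NADPH regeneration and a 10 min compound preincubation. Luminescence values were scaled to 57uM ketoconazole as complete inhibition.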

Test [23] can be described thus: qHTS Assay for Identification of Small Molecule Agonists for Hypoxia Response Element Signaling Pathway (AID 914; active = well fitted activation curve with a large enough effect in the signal ratio, with a control signal flat, not every such curve was filed as active; the % refers to the signal ratio; note: % of control where 0% means no effect). The note with it: ME-180 (cervical carcinoma) HRE-bla reporter, beta-lactamase ratio, CoCl2, 17 h; activation: stronger effect = higher value. The procedure, abridged:
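qHTS titration; ME-180 HRE-bla cells; EC50 CoCl2 co-treatment, 17 h at 37 degrees Celsius; CCF4 dye, ex 405nm, em 460nm and 530nm; %Activity from ratio; AC50.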

Test [24] concerns the target Dual specificity protein kinase CLK4 (Homo sapiens) (UniProt Q9HAZ1). Put plainly: qHTS Assay for Inhibitors of CDC-like Kinase 4 (ADP-FP Assay) (AID 1795).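 Note: recombinant human CLK4 phosphorylating RS repeat peptide at 1 µM ATP; % is set by controls: 0 for no effect and ±100 for the full control effect; nearly all actives have a fitted effect of over 60% in size.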 The procedure, abridged:
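FP readout: Orange Transcreener ADP2 tracer (4 nM) plus ADP antibody, read after 30 min at room temperature. Kinase step: 6.25 nM Clk4, 100 uM RS peptide, 1 uM ATP, pH 7.5, 1 h.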

[25] abbreviates: measured here: cell count channel max response.
The mark [26] stands for this setting: measured here: lipid channel max response.

Records with an inconclusive call do not appear. Calls of active or inactive are those of the source. Unless noted, calls come from the whole dose curve; as a rule, active = well fitted curve in the direction sought with a large enough effect; inconclusive = small, poorly fitted or top-dose-only effect, or another doubt; inactive = no such curve, though single readings can be large; an effect the other way counts as inactive or inconclusive. Bounds are passed on as bounds.

Sequence of Ubiquitin carboxyl-terminal hydrolase 1 (Homo sapiens) (O94782 whole entry, looked up): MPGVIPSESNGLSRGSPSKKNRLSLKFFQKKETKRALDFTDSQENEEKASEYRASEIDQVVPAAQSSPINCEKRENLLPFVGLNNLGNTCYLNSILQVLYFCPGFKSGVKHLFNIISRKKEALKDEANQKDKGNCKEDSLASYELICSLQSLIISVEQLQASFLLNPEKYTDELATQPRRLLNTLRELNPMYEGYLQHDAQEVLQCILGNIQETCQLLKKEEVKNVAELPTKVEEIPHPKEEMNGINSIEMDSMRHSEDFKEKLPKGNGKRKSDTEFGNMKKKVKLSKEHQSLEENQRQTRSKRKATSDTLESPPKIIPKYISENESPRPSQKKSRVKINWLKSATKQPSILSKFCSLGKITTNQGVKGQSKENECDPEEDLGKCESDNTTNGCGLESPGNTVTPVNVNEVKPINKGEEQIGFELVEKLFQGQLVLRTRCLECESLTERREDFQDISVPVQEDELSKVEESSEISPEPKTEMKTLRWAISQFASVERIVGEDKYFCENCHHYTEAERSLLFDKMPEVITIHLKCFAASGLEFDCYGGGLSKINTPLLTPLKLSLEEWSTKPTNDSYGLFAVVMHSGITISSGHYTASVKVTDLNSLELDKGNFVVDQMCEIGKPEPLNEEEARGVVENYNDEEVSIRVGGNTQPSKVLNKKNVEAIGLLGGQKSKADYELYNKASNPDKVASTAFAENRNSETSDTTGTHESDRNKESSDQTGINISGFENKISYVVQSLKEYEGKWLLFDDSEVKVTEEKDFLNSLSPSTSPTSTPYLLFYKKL
Sequence of Cytochrome P450 3A4 (Homo sapiens) (P08684 whole entry, looked up): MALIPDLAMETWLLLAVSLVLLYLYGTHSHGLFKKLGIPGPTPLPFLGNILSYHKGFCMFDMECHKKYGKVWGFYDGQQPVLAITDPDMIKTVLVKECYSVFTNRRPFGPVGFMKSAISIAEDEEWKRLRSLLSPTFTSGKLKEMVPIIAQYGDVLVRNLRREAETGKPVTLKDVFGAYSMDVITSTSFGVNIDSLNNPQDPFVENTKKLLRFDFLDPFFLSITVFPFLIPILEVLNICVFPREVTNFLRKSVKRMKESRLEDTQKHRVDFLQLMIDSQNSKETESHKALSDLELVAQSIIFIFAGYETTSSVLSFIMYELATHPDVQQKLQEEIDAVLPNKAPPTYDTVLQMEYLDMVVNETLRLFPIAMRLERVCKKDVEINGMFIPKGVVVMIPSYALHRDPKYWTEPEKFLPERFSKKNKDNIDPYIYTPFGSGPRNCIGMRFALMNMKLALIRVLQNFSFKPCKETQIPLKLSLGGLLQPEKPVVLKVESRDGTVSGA
Sequence of Rap guanine nucleotide exchange factor 4 (Homo sapiens) (Q8WZA2 whole entry, looked up): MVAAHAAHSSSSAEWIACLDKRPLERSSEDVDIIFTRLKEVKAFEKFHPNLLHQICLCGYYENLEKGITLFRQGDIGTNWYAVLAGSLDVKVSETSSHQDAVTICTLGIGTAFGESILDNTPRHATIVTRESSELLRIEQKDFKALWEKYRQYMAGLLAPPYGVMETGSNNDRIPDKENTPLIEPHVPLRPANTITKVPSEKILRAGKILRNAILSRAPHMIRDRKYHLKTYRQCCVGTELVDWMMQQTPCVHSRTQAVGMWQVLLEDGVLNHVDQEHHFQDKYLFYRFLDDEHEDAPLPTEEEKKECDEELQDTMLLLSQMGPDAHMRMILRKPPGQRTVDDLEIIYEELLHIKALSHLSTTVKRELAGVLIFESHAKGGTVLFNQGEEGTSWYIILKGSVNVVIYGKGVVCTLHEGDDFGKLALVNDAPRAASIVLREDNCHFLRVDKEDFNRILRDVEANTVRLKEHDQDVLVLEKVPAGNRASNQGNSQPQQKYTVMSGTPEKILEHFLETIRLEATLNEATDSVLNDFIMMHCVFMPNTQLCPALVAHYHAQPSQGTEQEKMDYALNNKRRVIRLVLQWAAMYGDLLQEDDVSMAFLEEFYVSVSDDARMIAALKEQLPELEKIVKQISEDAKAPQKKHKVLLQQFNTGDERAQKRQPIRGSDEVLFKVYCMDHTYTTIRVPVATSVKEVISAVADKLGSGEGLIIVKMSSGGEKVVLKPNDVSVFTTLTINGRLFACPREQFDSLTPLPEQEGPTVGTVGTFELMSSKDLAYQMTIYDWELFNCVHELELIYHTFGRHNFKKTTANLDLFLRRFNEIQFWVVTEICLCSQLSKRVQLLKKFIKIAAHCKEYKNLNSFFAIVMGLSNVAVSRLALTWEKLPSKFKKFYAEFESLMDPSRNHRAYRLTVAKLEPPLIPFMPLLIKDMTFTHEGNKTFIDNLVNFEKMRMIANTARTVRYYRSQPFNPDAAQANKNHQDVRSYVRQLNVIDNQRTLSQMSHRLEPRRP
Sequence of Glucocorticoid receptor (Homo sapiens) (P04150 whole entry, looked up, the tested form may be a part): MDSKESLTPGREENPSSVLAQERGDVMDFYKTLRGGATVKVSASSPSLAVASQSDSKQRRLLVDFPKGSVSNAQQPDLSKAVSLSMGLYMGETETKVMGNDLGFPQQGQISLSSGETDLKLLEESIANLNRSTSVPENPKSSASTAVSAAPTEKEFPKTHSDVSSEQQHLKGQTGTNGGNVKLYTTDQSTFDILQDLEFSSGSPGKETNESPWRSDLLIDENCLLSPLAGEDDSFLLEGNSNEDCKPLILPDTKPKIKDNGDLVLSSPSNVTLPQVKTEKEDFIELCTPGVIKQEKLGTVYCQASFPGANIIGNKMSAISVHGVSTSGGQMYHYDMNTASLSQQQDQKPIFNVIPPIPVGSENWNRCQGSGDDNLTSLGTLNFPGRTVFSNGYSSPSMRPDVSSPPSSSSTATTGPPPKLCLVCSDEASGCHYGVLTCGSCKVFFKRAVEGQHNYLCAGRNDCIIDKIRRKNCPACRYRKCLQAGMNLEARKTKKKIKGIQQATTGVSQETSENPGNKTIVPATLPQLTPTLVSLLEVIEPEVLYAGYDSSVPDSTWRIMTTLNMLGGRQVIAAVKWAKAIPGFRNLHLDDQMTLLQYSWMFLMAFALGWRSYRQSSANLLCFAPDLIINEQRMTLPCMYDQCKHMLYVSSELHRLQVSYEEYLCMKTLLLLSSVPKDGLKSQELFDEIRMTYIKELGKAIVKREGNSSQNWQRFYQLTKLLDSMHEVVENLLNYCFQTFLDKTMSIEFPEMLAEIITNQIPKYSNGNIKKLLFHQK
Sequence of Cytochrome P450 1A2 (Homo sapiens) (P05177 whole entry, looked up): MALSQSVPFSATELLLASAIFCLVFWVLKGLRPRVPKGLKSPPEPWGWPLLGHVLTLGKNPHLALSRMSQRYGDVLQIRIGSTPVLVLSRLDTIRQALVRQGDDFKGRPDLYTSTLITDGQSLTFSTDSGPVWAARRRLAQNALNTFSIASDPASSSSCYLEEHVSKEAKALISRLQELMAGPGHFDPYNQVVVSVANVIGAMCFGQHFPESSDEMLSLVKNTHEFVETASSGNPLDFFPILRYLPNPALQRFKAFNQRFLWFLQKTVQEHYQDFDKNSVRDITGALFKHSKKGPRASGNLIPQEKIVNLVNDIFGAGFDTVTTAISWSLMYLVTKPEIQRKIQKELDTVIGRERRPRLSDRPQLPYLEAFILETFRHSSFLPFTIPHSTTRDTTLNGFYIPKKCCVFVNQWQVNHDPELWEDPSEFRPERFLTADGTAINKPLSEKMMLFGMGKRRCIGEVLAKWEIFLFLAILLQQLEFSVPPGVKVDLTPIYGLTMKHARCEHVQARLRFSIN

As for `CC(C)=CCC1=C(O)c2ccccc2C(=O)C1=O`, the compound was called inactive in [1] and in [2]. Moreover, the activity change, negative = inhibition in test [3] was -0.846% (inactive). Besides, the max response in test [3] (setting [25]) was -0.752%; in test [3] (setting [26]) it was 0.642%. Also, the Potency in test [4] was 35.5 µM (active). Also, the Potency result in test [5] and in [6] was “inactive” throughout.
For the compound `COc1cc(O)c2c(=O)cc(C)oc2c1CC=C(C)C`, the Potency entry in [7], in [5] and in [8] was “inactive” throughout. In addition, the compound was classed as inactive in test [1], in [2], in test [9] and in test [10]. In [3], the activity change, negative = inhibition is 15% (inactive). Also, the max response worked out at 7.83% in test [3] (setting [25]) and 11.5% in test [3] (setting [26]). Moreover, the Potency in test [11] was 22.1 µM (active).
Regarding `COc1cccc(Cn2c(=O)c(-c3cn(C)c4ccccc34)nc3cnc(N4CCNCC4)nc32)c1`, the Potency in [12] is > 11.4 µM (inactive); in [13], 15.8 µM (active); in test [14], > 9.22 µM (inactive); in [15], > 46 µM (inactive); in test [4] it was 14.1 µM (active). Also, the Potency result in [16], in test [7], in test [17], in [18], in test [5] and in test [8] was “inactive” in each case. Further, in test [11], the Potency entry is “inactive”. Also, in test [3], the activity change, negative = inhibition is 5.92% (inactive). Also, the max response in [3] (setting [25]) was determined as 13.9%; in [3] (setting [26]), 20.8%. For the same compound, the call in test [9] was inactive.
Take `Cc1cccc(CNc2nc(-c3ccc4c(c3)OCO4)nc3ccccc23)c1`: the Potency in [12] was > 11.4 µM (inactive); in test [13] it was 0.631 µM (active); in [14], > 46 µM (inactive); in test [15], > 46 µM (inactive); in [22], 3.16 µM (active). The results for the activity change, negative = inhibition in test [19] and in [3] were -27.3% (inactive) and -7.8% (inactive), respectively. Also, in test [20], the activity, negative = inhibition is -19.3% (inactive). Moreover, the compound was classed as inactive in test [21], in test [9] and in test [10]. In addition, the Potency result in [7], in test [17], in [18], in test [24], in [4] and in test [5] was “inactive” each time. Also, the Potency entry in test [8] was “inactive”. In addition, the activation in test [23] was 6.93% (inactive). Also, the max response in test [3] (setting [25]) was -19.2%; in test [3] (setting [26]), -24.8%.
